# Laboratory results published in PubChem BioAssay (EPA / NIEHS).
# Results filed as inconclusive are left out. The source made the active and inactive calls. How the source made its calls, unless noted: active means hit-call score of the fitted dose curve at least 0.9, where 1 is the maximum; inconclusive means response in the unintended direction; inactive means score below 0.9.
# Assays:
# [1] = STM_H9_CystineISnorm_perc: Stemina devTOX quickPredict H9 human embryonic stem cell (hESC)-based Assay for Cystine (CYSS) Metabolite Biomarker, Normalized (AID 2283713; active means hit-call score of the fitted dose curve at least 0.9, where 1 is the maximum; inactive means score below 0.9)
# Method in brief: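 Cystine in spent media from the last 24 h of a 72 h H9 hESC exposure (daily re-dosing), measured by UPLC-HRMS. Values normalized to isotopic internal standard, then to 0.1% DMSO; viability via CellTiter-Fluor.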
# [2] = STM_H9_OrnCyssISnorm_ratio: Stemina devTOX quickPredict H9 human embryonic stem cell (hESC)-based Assay for Ornithine (ORN):Cystine (CYSS) Ratio (AID 2283714)
# Method in brief: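 Ratio of internal-standard-normalized ornithine to cystine, measured by UPLC-HRMS in spent media from the last 24 h. H9 cells kept pluripotent, dosed 72 h with daily media and compound renewal; DMSO 0.1% serves as baseline.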
# [3] = CEETOX_H295R_MTT_cell_viability: Viability Assessment in the CeeTox HT-H295R MTT Assay (AID 2283718; active means hit-call score of the fitted dose curve at least 0.9, where 1 is the maximum; inactive means score below 0.9;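 on AC50: curve fitted both ways so AC50 may mark viability loss or gain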)
# Method in brief: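 MTT reduction (0.5 mg/ml, 4 h at 37 C; absorbance at 570 and 650 nm) gave viability as background-corrected percent change versus controls. H295R cells had 48 h forskolin (10 uM) prestimulation, then 48 h chemical exposure at 0.1% DMSO.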
# [4] = Tanguay_ZF_120hpf_ActivityScore_legacy: (Legacy) Oregon State University Tanguay Lab 120 Hour Post-fertilization zebrafish Assay Score for Activity (AID 2283742);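 on AC50: dechorionated Tropical 5D wild-type zebrafish embryos held singly per well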
# Method in brief: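 Binary scoring of mortality and morphology by brightfield at 24 and 120 hpf, summarised into one activity score from 18 components relative to DMSO. Wild-type Tropical 5D zebrafish, chorion removed at 4 hpf, static exposure 6–120 hpf, 28 °C.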
# [5] = system: Thyroperoxidase (TPO), gene 445522; test: CCTE_Simmons_GUA_TPO: CCTE's Guaiacol Assay for Thyroperoxidase (TPO) Inhibition, Simmons Lab (AID 2283750)
# Method in brief: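 Porcine thyroid microsomes (25 ug) in 200mM potassium phosphate, preincubated 30 s at 37C with compound (8 concentrations, 5 nM–87.5 uM) and 35mM guaiacol; 1mM H2O2 starts reaction. Absorbance change at 450nm over first 80 s; loss of signal versus DMSO, three replicates.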
# [6] = ArunA_CellTiter_hNC: Viability Assessment in the ArunA Biomedical's Oris Neural Crest (hNC) Cell Migration Assay (AID 2283752)
# Method in brief: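 After a 72 h chemical exposure, viability of hNC cells is read with CellTiter Aqueous One and fitted as signal loss relative to DMSO. Cells were seeded at 60,000/well on Matrigel and cultured 16 h at 37 C beforehand.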
# [7] = ArunA_CellTiter_hNP: Viability Assessment in the ArunA Biomedical's Oris Neural Crest (hNC) Cell Migration Assay (AID 2283753)
# Method in brief: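 Viability read with CellTiter 96 Aqueous One after 72 h chemical exposure of human hNP1 neuroprogenitors, which were plated on Matrigel in LIF/bFGF medium 16 h beforehand. Endpoint fitted in positive direction relative to DMSO.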
# [8] = ArunA_Migration_hNC: ArunA Biomedical's Oris Neural Crest (hNC) Cell Migration Assay (AID 2283755)
# Method in brief: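 Calcein-AM fluorescence (ex494 nm/em 517 nm) in the stopper-defined detection zone quantifies migration of hNC cells after 72 h chemical exposure; 60,000 cells/well plated on Matrigel with LIF and bFGF, 16 h pre-incubation. DMSO baseline.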
structure (smiles),measurement,setting,value
CCNP(=S)(OC)O/C(C)=C/C(=O)OC(C)C (centres undefined),AC50,[1],75.5 µM (active)
same,AC50,[2],72.6 µM (active)
same,outcome,[3],inactive
same,outcome,[4],inactive
CCN(CC)C(=O)C(C)Oc1cccc2ccccc12 (centres undefined),AC50,[1],5.52 µM (active)
same,AC50,[2],6.66 µM (active)
same,outcome,[3],inactive
same,outcome,[4],inactive
CC(C)(C)C(=O)C(Oc1ccc(Cl)cc1)n1cncn1 (centres undefined),AC50,[1],34.3 µM (active)
same,AC50,[2],71.8 µM (active)
same,outcome,[3],inactive
same,AC50,[4],33.6 µM (active)
CO/N=C(/C1=NOCCO1)c1ccccc1Oc1ncnc(Oc2ccccc2Cl)c1F,AC50,[1],9.72 µM (active)
same,AC50,[2],18.2 µM (active)
same,AC50,[4],3.17 µM (active)
Cc1nc(N(C)C)nc(OC(=O)N(C)C)c1C,outcome,[3],inactive
same,outcome,[4],inactive
CCOc1nc(F)cc2nc(S(=O)(=O)Nc3c(Cl)cccc3Cl)nn12,AC50,[1],0.0249 µM (active)
same,outcome,[4],inactive
same,AC50,[5],55 µM (active)
Cn1c(-c2ccccc2)cc(-c2ccccc2)[n+]1C,AC50,[1],10.9 µM (active)
same,AC50,[2],20 µM (active)
same,outcome,[4],inactive
CN/C(=N\[N+](=O)[O-])NCc1cnc(Cl)s1,outcome,[3],inactive
same,outcome,[4],inactive
CCCCC(O)(Cn1cncn1)c1ccc(Cl)cc1Cl (centres undefined),AC50,[1],78.9 µM (active)
same,AC50,[2],76.5 µM (active)
same,outcome,[4],inactive
CCOP(=S)(OCC)Oc1nc(Cl)n(C(C)C)n1,AC50,[1],50.5 µM (active)
same,AC50,[2],54.9 µM (active)
same,outcome,[3],inactive
same,outcome,[4],inactive
CCNC(=O)NC(=O)C(C#N)=NOC,outcome,[1],inactive
same,AC50,[2],77 µM (active)
same,AC50,[4],32.4 µM (active)
COCC(=O)N(c1c(C)cccc1C)C(C)C(=O)OC (centres undefined),outcome,[3],inactive
same,outcome,[4],inactive
COCc1cnc(C2=NC(C)(C(C)C)C(=O)N2)c(C(=O)O)c1 (centres undefined),outcome,[1],inactive
same,outcome,[2],inactive
same,outcome,[3],inactive
same,outcome,[4],inactive
same,outcome,[6],inactive
same,outcome,[7],inactive
same,outcome,[8],inactive
CNC(=O)Oc1cccc2ccccc12,AC50,[1],2.87 µM (active)
same,AC50,[2],2.71 µM (active)
same,outcome,[3],inactive
same,outcome,[4],inactive
CS(=O)(=O)c1cc(C(F)(F)F)ccc1C(=O)c1cnoc1C1CC1,outcome,[1],inactive
same,outcome,[4],inactive
CCOc1nc(C(Cl)(Cl)Cl)ns1,outcome,[1],inactive
same,AC50,[2],9.92 µM (active)
same,outcome,[3],inactive
same,outcome,[4],inactive
CC1(C)C(C=C(Cl)Cl)C1C(=O)OC(C#N)c1cccc(Oc2ccccc2)c1 (centres undefined),outcome,[1],inactive
same,outcome,[2],inactive
same,outcome,[3],inactive
same,AC50,[4],1.14 µM (active)
COC(=O)c1c(C(F)F)nc(C(F)(F)F)c(C2=NCCS2)c1CC(C)C,AC50,[3],38.8 µM (active)
same,outcome,[4],inactive
CCCCC(C#N)(Cn1cncn1)c1ccc(Cl)cc1 (centres undefined),outcome,[1],inactive
same,AC50,[2],77.9 µM (active)
same,outcome,[3],inactive
same,outcome,[4],inactive
